Measured values published in PubChem BioAssay AID1159580 (chemical genetic matrix, 2015).
Hit rate of the full screen: of about 5,500 compounds, about 2,000 (36%) were called active. Inconclusive results (about 18%) are left out. Cut-off read from the data, not from the text of the source: active = normalized growth mostly below about 0.91 (no sharp cut-off); inconclusive = no clear call, values can overlap the other calls; inactive = mostly above about 0.92. This is one part of the list.

Assay: chemical genetic growth profiling, strain panel (AID 1159580);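 note: tested at 20 µM; growth read once vehicle control cultures reached saturation at 30 °C; 1 = growth at the plate median or of vehicle wells; lower values mean less growth of the strain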
Settings: S. cerevisiae deletion strains, growth OD

Measured: normalized growth

Cc1c(O)cc(O)c2c(=O)c(-c3ccc(O)cc3)coc12
inactive: locus YBR021W, strain FUR4, stronger effect = lower value 1.01 | locus YBR229C, strain ROT2, stronger effect = lower value 1 | locus YCL029C, strain bik1, stronger effect = lower value 1.02 | locus YDL035C, strain GPR1, stronger effect = lower value 1.01 | locus YDL074C, strain BRE1, stronger effect = lower value 1.01 | locus YDL101C, strain DUN1, stronger effect = lower value 1.01 | locus YDL185W, strain tfp1, stronger effect = lower value 1.01 | locus YDL192W, strain arf1, stronger effect = lower value 1.02 | locus YDR101C, strain arx1, stronger effect = lower value 1 | locus YDR150W, strain NUM1, stronger effect = lower value 0.997 | locus YDR162C, strain NBP2, stronger effect = lower value 1 | locus YDR318W, strain mcm21, stronger effect = lower value 1 | locus YDR388W, stronger effect = lower value 1.01 | locus YDR502C, strain sam2, stronger effect = lower value 1.01 | locus YEL061C, strain CIN8, stronger effect = lower value 0.993 | locus YER110C, stronger effect = lower value 1.02 | locus YER155C, strain BEM2, stronger effect = lower value 1.01 | locus YER167W, strain BCK2, stronger effect = lower value 1 | locus YGL078C, strain dbp3, stronger effect = lower value 1.01 | locus YGL086W, strain mad1, stronger effect = lower value 1.02 | locus YGL248W, strain PDE1, stronger effect = lower value 1 | locus YGR078C, strain PAC10, stronger effect = lower value 0.978 | locus YGR135W, strain pre9, stronger effect = lower value 1.03 | locus YGR229C, strain SMI1, stronger effect = lower value 0.987 | locus YGR252W, strain gcn5, stronger effect = lower value 0.983 | locus YHR030C, strain SLT2, stronger effect = lower value 1 | locus YHR079C, strain IRE1 (second series), stronger effect = lower value 1 | locus YHR094C, strain hxt1, stronger effect = lower value 1 | locus YHR129C, strain ARP1, stronger effect = lower value 1 | locus YHR200W, strain rpn10, stronger effect = lower value 1.01 | locus YIL066C, strain RNR3, stronger effect = lower value 0.995 | locus YIL073C, strain SPO22, stronger effect = lower value 1.07 | locus YIL125W, strain kgd1, stronger effect = lower value 0.996 | locus YIR030C, strain dcg1, stronger effect = lower value 1.01 | locus YJL095W, strain BCK1, stronger effect = lower value 0.998 | locus YJL134W, strain LCB3, stronger effect = lower value 1 | locus YJL168C, strain set2, stronger effect = lower value 1 | locus YJL187C, strain SWE1 (second series), stronger effect = lower value 0.991 | locus YJR043C, strain POL32, stronger effect = lower value 0.997 | locus YJR075W, strain HOC1, stronger effect = lower value 0.99 | locus YKL009W, strain mrt4, stronger effect = lower value 0.99 | locus YKL068W, stronger effect = lower value 1 | locus YKL085W, strain MDH1 (second series), stronger effect = lower value 0.994 | locus YKL085W, strain MDH1, stronger effect = lower value 0.994 | locus YKL190W, strain CNB1, stronger effect = lower value 0.986 | locus YKR001C, strain vps1, stronger effect = lower value 0.992 | locus YLR039C, strain RIC1, stronger effect = lower value 1.18 | locus YLR058C, strain SHM2, stronger effect = lower value 0.993 | locus YLR102C, strain apc9, stronger effect = lower value 1.01 | locus YLR262C, strain YPT6, stronger effect = lower value 1.21 | locus YLR268W, strain sec22, stronger effect = lower value 1.01 | locus YLR330W, strain CHS5, stronger effect = lower value 1.01 | locus YLR342W, strain FKS1 (second series), stronger effect = lower value 1.02 | locus YLR371W, strain rom2, stronger effect = lower value 1.01 | locus YLR418C, strain cdc73, stronger effect = lower value 0.95 | locus YML016C, strain PPZ1, stronger effect = lower value 1.01 | locus YML032C, strain rad52, stronger effect = lower value 0.995 | locus YML124C, strain tub3, stronger effect = lower value 1.02 | locus YMR078C, strain ctf18, stronger effect = lower value 1.01 | locus YMR223W, strain ubp8, stronger effect = lower value 1.01 | locus YMR263W, strain SAP30, stronger effect = lower value 0.989 | locus YMR307W, strain GAS1, stronger effect = lower value 0.993 | locus YNL067W, strain RPL9B, stronger effect = lower value 0.986 | locus YNL153C, strain GIM3, stronger effect = lower value 0.979 | locus YNL233W, strain BNI4, stronger effect = lower value 0.979 | locus YNL250W, strain rad50, stronger effect = lower value 1.01 | locus YNL271C, strain bni1, stronger effect = lower value 1.02 | locus YNL298W, strain CLA4, stronger effect = lower value 1.01 | locus YNL307C, strain MCK1, stronger effect = lower value 1.01 | locus YNR052C, strain pop2, stronger effect = lower value 1.01 | locus YOL012C, strain htz1 1.03 | locus YOL147C, strain pex11, stronger effect = lower value 0.998 | locus YOR061W, strain CKA2, stronger effect = lower value 1 | locus YOR069W, strain VPS5, stronger effect = lower value 1.01 | locus YOR136W, strain idh2, stronger effect = lower value 0.999 | locus YOR144C, strain elg1, stronger effect = lower value 1 | locus YOR184W, strain ser1, stronger effect = lower value 0.988 | locus YOR316C, strain cot1, stronger effect = lower value 1.02 | locus YPL055C, strain LGE1, stronger effect = lower value 0.944 | locus YPR119W, strain clb2, stronger effect = lower value 1 | locus YPR141C, strain kar3, stronger effect = lower value 1.02 | locus YPR163C, strain tif3, stronger effect = lower value 1 | locus YPR167C, strain met16, stronger effect = lower value 1.03 | strain wtn01, stronger effect = lower value 1.01
